# ± gives the standard deviation of the averaged measurements. The full data set covers some 5,400 targets. This sample favours those with the largest changes.
# Compound: Nc1nc2c(ncn2[C@@H]2O[C@H](COP(=O)(O)OP(=O)(O)OP(=O)(O)O)[C@@H](O)[C@H]2O)c(=O)[nH]1 [guanosine triphosphate]
# Experiment: NP40-soluble protein abundance relative to vehicle (solubility fold change) (ratio); higher = more soluble protein in presence of GTP
# Method in brief: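 Jurkat crude lysate prepared with a Dounce homogeniser was treated at eight concentrations spanning 0.1 to 10 mM, 10 min at room temperature then 3 min at 37 °C. Solubilisation with 0.8% NP40 and benzonase and ultracentrifugation preceded TMT labelling of the supernatant for LC-MS/MS. Fold change against the detergent-processed vehicle was determined per replicate from vsn-normalised intensities, across three independent experiments.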
# Chain of UniProt O43809 (O43809 whole entry): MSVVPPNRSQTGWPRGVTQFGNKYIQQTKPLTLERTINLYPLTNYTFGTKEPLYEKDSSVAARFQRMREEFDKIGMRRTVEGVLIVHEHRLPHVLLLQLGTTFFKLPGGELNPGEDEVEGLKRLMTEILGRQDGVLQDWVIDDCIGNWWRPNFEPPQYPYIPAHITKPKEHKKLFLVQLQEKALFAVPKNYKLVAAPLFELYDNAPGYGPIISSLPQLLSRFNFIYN
# Chain of UniProt O14925 (O14925 whole entry): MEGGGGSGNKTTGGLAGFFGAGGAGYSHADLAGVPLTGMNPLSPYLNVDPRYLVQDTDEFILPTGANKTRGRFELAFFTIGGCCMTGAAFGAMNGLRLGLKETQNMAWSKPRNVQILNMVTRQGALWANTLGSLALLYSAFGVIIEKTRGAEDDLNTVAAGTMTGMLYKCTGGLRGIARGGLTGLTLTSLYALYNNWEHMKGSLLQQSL
# Chain of UniProt O75828 (O75828 whole entry): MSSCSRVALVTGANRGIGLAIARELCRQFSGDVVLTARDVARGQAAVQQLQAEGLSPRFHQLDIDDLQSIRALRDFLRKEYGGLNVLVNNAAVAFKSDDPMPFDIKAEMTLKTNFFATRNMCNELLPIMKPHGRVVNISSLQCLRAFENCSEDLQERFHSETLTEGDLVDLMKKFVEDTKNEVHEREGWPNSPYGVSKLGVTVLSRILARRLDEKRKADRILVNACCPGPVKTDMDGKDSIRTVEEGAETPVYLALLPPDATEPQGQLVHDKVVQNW
# Chain of UniProt P16403 (P16403 whole entry): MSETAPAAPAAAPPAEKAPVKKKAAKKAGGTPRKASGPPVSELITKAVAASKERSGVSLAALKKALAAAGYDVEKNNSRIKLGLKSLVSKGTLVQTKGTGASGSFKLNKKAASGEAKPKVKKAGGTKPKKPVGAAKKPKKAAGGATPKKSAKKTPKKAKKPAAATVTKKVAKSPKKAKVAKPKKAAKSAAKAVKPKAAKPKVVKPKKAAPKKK
# Chain of UniProt P17029 (P17029 whole entry): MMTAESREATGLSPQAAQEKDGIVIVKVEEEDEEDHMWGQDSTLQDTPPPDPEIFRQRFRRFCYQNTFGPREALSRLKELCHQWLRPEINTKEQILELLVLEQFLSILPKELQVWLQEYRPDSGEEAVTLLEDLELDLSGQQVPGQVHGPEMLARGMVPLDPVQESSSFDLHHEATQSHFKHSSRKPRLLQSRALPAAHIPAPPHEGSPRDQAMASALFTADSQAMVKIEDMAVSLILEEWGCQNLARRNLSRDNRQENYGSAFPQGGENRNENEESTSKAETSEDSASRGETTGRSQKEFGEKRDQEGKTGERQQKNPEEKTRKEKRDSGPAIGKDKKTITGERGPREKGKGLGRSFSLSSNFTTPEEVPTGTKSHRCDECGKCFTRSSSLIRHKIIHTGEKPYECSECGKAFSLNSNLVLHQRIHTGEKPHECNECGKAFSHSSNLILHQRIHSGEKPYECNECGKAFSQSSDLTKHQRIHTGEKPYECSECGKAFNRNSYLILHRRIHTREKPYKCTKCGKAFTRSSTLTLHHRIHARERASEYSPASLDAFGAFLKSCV
# Chain of UniProt P06239 (P06239 whole entry, looked up): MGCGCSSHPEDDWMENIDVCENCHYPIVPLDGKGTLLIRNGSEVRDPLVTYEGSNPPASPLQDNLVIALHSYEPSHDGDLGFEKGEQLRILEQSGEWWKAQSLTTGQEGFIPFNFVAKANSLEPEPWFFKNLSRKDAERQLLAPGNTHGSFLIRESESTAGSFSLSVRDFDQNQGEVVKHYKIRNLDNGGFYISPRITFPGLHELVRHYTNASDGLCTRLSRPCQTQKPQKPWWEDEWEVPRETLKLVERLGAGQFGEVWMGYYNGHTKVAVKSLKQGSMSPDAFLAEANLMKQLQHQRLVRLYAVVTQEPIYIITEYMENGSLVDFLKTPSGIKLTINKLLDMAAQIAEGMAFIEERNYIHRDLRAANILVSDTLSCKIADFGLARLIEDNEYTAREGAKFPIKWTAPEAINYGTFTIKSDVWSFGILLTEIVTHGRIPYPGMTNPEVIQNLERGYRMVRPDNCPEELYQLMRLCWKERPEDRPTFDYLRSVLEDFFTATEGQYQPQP
# Chain of UniProt P11388 (P11388 whole entry): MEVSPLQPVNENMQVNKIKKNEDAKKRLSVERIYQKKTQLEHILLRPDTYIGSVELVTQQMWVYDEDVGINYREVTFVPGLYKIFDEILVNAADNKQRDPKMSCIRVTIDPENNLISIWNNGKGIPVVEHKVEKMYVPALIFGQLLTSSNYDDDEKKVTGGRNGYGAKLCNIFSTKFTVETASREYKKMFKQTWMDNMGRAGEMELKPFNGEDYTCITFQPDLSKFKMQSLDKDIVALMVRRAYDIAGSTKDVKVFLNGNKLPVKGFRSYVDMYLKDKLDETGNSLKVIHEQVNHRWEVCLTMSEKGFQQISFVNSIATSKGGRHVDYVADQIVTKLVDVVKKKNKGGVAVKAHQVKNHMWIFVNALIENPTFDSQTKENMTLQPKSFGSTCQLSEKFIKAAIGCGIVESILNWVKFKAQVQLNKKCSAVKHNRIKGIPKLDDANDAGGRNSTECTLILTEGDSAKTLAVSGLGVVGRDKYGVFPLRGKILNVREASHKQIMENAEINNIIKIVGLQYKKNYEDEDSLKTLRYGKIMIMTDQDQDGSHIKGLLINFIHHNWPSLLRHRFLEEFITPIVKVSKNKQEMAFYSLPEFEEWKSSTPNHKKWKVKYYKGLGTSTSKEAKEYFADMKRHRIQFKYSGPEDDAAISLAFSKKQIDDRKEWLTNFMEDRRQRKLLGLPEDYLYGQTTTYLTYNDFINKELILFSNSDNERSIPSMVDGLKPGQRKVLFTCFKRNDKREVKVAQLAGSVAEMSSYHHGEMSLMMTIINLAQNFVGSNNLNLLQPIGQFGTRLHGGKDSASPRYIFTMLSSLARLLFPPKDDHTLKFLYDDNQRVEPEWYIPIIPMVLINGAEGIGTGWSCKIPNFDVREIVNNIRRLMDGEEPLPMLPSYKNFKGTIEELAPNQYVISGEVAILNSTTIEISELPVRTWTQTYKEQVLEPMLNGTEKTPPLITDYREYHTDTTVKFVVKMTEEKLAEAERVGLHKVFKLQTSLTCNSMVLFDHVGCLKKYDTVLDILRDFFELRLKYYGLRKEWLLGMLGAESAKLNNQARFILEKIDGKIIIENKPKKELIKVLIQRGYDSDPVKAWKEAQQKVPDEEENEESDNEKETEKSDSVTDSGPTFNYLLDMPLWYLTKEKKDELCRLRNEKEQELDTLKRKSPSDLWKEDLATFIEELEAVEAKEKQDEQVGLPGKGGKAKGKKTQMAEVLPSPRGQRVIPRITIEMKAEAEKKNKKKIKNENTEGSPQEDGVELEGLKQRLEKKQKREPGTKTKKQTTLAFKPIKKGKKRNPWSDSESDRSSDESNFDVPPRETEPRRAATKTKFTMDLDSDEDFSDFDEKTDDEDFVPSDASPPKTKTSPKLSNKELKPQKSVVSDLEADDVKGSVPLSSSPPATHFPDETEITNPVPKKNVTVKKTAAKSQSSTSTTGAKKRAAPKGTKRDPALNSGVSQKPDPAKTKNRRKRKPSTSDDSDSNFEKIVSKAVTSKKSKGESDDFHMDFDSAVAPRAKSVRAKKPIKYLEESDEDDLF
# Chain of UniProt O60488 (O60488 whole entry, one chain of several): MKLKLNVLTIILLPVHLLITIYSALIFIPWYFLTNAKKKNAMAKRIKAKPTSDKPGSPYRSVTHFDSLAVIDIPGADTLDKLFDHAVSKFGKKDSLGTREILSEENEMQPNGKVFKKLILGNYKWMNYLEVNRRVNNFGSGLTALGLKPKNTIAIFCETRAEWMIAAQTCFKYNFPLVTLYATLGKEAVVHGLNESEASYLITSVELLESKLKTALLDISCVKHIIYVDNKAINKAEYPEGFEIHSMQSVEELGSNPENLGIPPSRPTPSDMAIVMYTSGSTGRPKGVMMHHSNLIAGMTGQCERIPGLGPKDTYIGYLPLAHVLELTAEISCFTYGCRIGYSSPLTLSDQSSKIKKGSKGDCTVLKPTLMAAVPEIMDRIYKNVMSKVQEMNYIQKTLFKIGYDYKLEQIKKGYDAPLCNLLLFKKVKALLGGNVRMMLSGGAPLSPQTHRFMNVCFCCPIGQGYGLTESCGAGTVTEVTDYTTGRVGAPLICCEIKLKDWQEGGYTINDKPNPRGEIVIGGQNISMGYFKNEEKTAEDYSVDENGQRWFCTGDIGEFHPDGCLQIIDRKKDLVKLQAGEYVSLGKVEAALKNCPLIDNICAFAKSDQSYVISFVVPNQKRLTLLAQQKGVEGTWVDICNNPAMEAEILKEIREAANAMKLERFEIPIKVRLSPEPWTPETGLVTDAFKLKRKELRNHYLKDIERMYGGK
# Chain of UniProt P51116 (P51116 whole entry): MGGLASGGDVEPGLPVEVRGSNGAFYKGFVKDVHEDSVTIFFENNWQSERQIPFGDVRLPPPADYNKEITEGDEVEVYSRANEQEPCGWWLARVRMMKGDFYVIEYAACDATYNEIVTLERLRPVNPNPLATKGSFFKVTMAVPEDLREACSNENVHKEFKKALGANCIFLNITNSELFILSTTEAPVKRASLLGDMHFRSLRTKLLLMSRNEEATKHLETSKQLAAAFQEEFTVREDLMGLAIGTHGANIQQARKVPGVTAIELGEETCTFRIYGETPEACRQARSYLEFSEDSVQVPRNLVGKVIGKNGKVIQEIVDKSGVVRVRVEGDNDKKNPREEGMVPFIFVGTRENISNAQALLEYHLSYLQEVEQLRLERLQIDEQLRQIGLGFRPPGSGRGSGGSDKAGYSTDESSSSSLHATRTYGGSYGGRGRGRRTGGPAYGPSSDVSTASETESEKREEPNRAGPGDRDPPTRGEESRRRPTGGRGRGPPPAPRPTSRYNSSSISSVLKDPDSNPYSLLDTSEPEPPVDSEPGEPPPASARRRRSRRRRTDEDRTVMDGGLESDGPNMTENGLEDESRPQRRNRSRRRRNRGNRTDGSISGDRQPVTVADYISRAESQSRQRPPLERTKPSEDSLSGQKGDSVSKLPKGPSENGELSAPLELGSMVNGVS
Target,NP40-soluble protein abundance (concentration: 0.1mM),NP40-soluble protein abundance (concentration: 0.5mM),NP40-soluble protein abundance (concentration: 1mM),NP40-soluble protein abundance (concentration: 2mM),NP40-soluble protein abundance (concentration: 4mM),NP40-soluble protein abundance (concentration: 6mM),NP40-soluble protein abundance (concentration: 8mM),NP40-soluble protein abundance (concentration: 10mM)
NUDT21 (UniProt O43809),1.11 ± 0.12,1.39 ± 0.12,1.64 ± 0.21,1.86 ± 0.31,2.02 ± 0.39,2.04 ± 0.35,1.97 ± 0.25,2.07 ± 0.44
UniProt P11388|P11388-2|P11388-3|P11388-4,1.06 ± 0.054,1.14 ± 0.036,1.2 ± 0.022,1.43 ± 0.052,1.73 ± 0.1,1.94 ± 0.16,2.01 ± 0.18,2.12 ± 0.15
IGHMBP2 (UniProt P38935),1.07 ± 0.072,1.09 ± 0.1,1.14 ± 0.099,1.26 ± 0.17,1.44 ± 0.26,1.6 ± 0.27,1.7 ± 0.43,1.92 ± 0.48
DNAJC8 (UniProt O75937),0.838 ± 0.14,0.801 ± 0.056,1.1 ± 0.17,1.09 ± 0.056,1.08 ± 0.14,1.14 ± 0.12,1.05 ± 0.21,1.3 ± 0.25
P39880-3|Q13948|Q13948-2|P39880 (UniProt Q13948+P39880),0.948 ± 0.035,0.948 ± 0.058,1.01 ± 0.049,0.978 ± 0.063,1.01 ± 0.054,0.997 ± 0.052,1.03 ± 0.024,1.05 ± 0.063
GSTM2 (UniProt P28161),1.03 ± 0.058,0.947 ± 0.051,1 ± 0.1,0.976 ± 0.085,0.956 ± 0.1,0.932 ± 0.11,0.886 ± 0.091,0.899 ± 0.12
HIST1H1C (UniProt P16403),0.984 ± 0.038,1.11 ± 0.074,1.18 ± 0.072,1.22 ± 0.048,1.23 ± 0.096,1.38 ± 0.074,1.26 ± 0.1,1.78 ± 0.15
HIST1H1E (UniProt P10412),1.02 ± 0.12,1.05 ± 0.1,1.13 ± 0.15,1.24 ± 0.11,1.26 ± 0.055,1.38 ± 0.064,1.28 ± 0.18,2.05 ± 0.41
UniProt O60861|O60861-1|O60861-4,1 ± 0.02,1.01 ± 0.071,1.01 ± 0.047,0.94 ± 0.063,0.935 ± 0.035,0.929 ± 0.04,0.978 ± 0.046,0.888 ± 0.06
GM2A (UniProt P17900),0.851 ± 0.015,0.931 ± 0.022,0.876 ± 0.013,0.923 ± 0.1,0.853 ± 0.042,0.859 ± 0.013,0.856 ± 0.12,0.927 ± 0.067
UniProt O75822|O75822-2,0.856 ± 0.038,0.825 ± 0.074,0.908 ± 0.09,0.954 ± 0.098,1.07 ± 0.17,1.32 ± 0.22,1.4 ± 0.3,1.77 ± 0.39
UniProt P06239|P06239-3,1.013 ± 0.0087,1.04 ± 0.034,0.994 ± 0.022,1 ± 0.032,1 ± 0.023,0.963 ± 0.015,0.929 ± 0.026,0.919 ± 0.039
CBR3 (UniProt O75828),1.15 ± 0.032,1.21 ± 0.11,1.11 ± 0.029,1.06 ± 0.082,1.04 ± 0.082,0.936 ± 0.091,1.08 ± 0.22,1.09 ± 0.11
UniProt O43760|O43760-2,0.957 ± 0.086,0.909 ± 0.12,0.911 ± 0.076,0.915 ± 0.083,0.908 ± 0.088,0.852 ± 0.11,0.843 ± 0.15,0.884 ± 0.091
RPL21 (UniProt P46778),0.981 ± 0.092,1 ± 0.082,1.05 ± 0.12,1.01 ± 0.14,0.914 ± 0.2,0.856 ± 0.19,0.72 ± 0.22,0.971 ± 0.23
PPIF (UniProt P30405),0.881 ± 0.08,0.902 ± 0.067,0.863 ± 0.064,0.876 ± 0.078,0.853 ± 0.091,0.868 ± 0.087,0.836 ± 0.11,0.887 ± 0.079
J3KNV1|O60281|O60281-2 (UniProt O60281),1.06 ± 0.041,1.05 ± 0.095,1.12 ± 0.066,1.09 ± 0.13,1.02 ± 0.051,1.04 ± 0.15,1.07 ± 0.057,1.05 ± 0.036
UniProt P09564,1.03 ± 0.2,0.908 ± 0.048,1.09 ± 0.19,0.942 ± 0.15,1.02 ± 0.13,0.977 ± 0.15,1 ± 0.17,0.932 ± 0.14
UniProt P20339|P20339-2,0.999 ± 0.016,1.08 ± 0.04,0.875 ± 0.057,0.937 ± 0.059,0.865 ± 0.034,0.85 ± 0.024,0.82 ± 0.13,0.828 ± 0.14
UniProt P28907,0.92 ± 0.058,0.876 ± 0.075,0.927 ± 0.063,0.902 ± 0.091,0.891 ± 0.088,0.925 ± 0.088,0.895 ± 0.1,0.894 ± 0.058
UniProt O60508|Q5SRN1,1.07 ± 0.031,1.1 ± 0.017,1.09 ± 0.022,1.072 ± 0.0076,1.05 ± 0.034,1.07 ± 0.053,1.11 ± 0.013,1.08 ± 0.042
UniProt P13051|P13051-2,0.9724 ± 0.0086,0.946 ± 0.019,0.944 ± 0.073,0.91 ± 0.062,0.886 ± 0.075,0.892 ± 0.07,0.893 ± 0.036,0.863 ± 0.1
UniProt O60488|O60488-2|D6RD96,1.02 ± 0.028,1.08 ± 0.053,0.9363 ± 0.0046,0.939 ± 0.066,0.908 ± 0.045,0.905 ± 0.049,0.894 ± 0.039,0.843 ± 0.086
FXR2 (UniProt P51116),1.08 ± 0.054,1.13 ± 0.081,1.27 ± 0.064,1.51 ± 0.14,1.8 ± 0.22,1.97 ± 0.25,2.13 ± 0.29,2.23 ± 0.35
HMGN2 (UniProt P05204),0.992 ± 0.2,1 ± 0.14,1.31 ± 0.23,1.46 ± 0.35,1.5 ± 0.11,1.89 ± 0.35,1.7 ± 0.41,2.68 ± 0.3
UniProt P35606|P35606-2,1.04 ± 0.075,1.07 ± 0.11,0.994 ± 0.089,1.04 ± 0.12,1.04 ± 0.12,1.03 ± 0.12,1.01 ± 0.097,0.984 ± 0.087
HMGN1 (UniProt P05114),1.26 ± 0.29,1.29 ± 0.33,1.39 ± 0.48,1.52 ± 0.48,1.34 ± 0.34,1.83 ± 0.67,1.66 ± 0.36,1.8 ± 0.33
ZKSCAN1 (UniProt P17029),0.9748 ± 0.0051,0.986 ± 0.034,0.987 ± 0.047,0.958 ± 0.024,0.963 ± 0.015,0.978 ± 0.026,1 ± 0.075,0.993 ± 0.041
TIMM23 (UniProt O14925),0.979 ± 0.016,0.902 ± 0.037,0.856 ± 0.016,0.892 ± 0.02,0.904 ± 0.043,0.877 ± 0.026,0.838 ± 0.046,0.898 ± 0.042

# From the supplement of paper PMC6411743
